High-throughput results deposited in PubChem BioAssay by Broad Institute.
Many of the other results were omitted from the sample, so hits are more common in it than they were.
Tg IFNy HTS – T. gondii growth inhibition with IFN-gamma, primary screen, cell-based. Toxoplasma gondii growth in IFN-gamma-treated host cells; stronger effect = lower value. activity change, negative = inhibition, % (no concentration beside the values). actives 3.8% (n = 69,000); in the data active = activity change below about -70%, passing the limit was not always enough;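 note: host cells are HeLa cells infected with Toxoplasma gondii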
Hits are given with their value; – = inactive; ! = not confirmed by another sample.

SMILES | Tg IFNy HTS
O=C(Cn1c(=O)cc(C(=O)N2CCCC2)c2ccccc21)Nc1ccc(F)c(Cl)c1 | –
CC(C)(C(=O)N1CCC(Nc2nc3c(c(=O)[nH]2)CCCC3)CC1)c1ccc(Cl)cc1 | -101
O=C1CCCc2c1c1ccccc1n2Cc1ccccc1 | –
Cc1c(C(=O)N2CCc3ccccc3C2)oc2ccc3c(c12)C(=O)CC1(CCCCC1)O3 | –
Cc1ccc(-c2coc(-c3ccc(NC(=O)c4ccccc4)cc3)n2)c(C)c1 | –
CC(C)N1CCC2(CC1)CC(NC(=O)c1cccn1C)c1ccccc1O2 (stereo unspecified) | –
COc1ccc(CN2C[C@H]3CN(C(=O)NC4CC4)C[C@H]3C2=O)cc1 | –
COc1ccc(S(=O)(=O)N2CCCn3nnc(CN4CCCCC4)c3C2)cc1 | –
Cc1cccc(NC(=O)Cn2ncc3c(N4CCN(c5ccccn5)CC4)ncnc32)c1C | –
O=C(CCC1CCCC1)N1CCc2c([nH]c3ccccc23)C1c1cccnc1 (stereo unspecified) | –
Cc1[nH]nc2ccc(-c3cncc(OC[C@@H](N)Cc4ccccc4)c3)cc12 | -78
CNc1cc(C(=O)N2CCC(CC(=O)NCCc3ccccc3F)CC2)ccn1 | –
CCCS(=O)(=O)N1CCOCC2(CCC(Cn3cncn3)O2)C1 (stereo unspecified) | –
C[C@@H]1CN([C@H](C)CO)S(=O)(=O)c2ccc(C#CC(C)(C)O)cc2O[C@H]1CN(C)Cc1ccc(F)cc1 | -116
CN(C)CCNC(=O)c1cc2n(n1)CCCN(C(=O)C1C=CCN1)C2 (stereo unspecified) | –
O=C(c1ccno1)N1CC[C@H]2CN(Cc3ccccc3)S(=O)(=O)[C@@H]2CC1 | –
CO[C@@H]1CCN(c2ncc(F)cn2)[C@H]1Cc1cnn(C)c1 | –
COCC#Cc1ccc2c(c1)O[C@@H](CN(C)C(=O)C1CCOCC1)[C@H](C)CN([C@@H](C)CO)S2(=O)=O | –
C[C@@H]1CN([C@H](C)CO)S(=O)(=O)c2ccc(C#CC(C)(C)O)cc2O[C@@H]1CN(C)Cc1ccc(F)cc1 | –
O=C(NCc1ccc2c(c1)OCO2)c1ccccc1C1CCNC1 (stereo unspecified) | –
FC(F)(F)c1cc(Sc2cc(C(F)(F)F)nc3ccccc23)c2ccccc2n1 | –
CCCC(=O)Nc1cc(C(=O)NC(C)Cc2ccncc2)ccc1C (stereo unspecified) | –
c1ccc(Nc2nc(-c3ccccc3)c(-c3ccccc3)s2)cc1 | -105
CC1CCN(c2ncnc3c2cnn3CC(=O)Nc2ccc(OC(F)(F)F)cc2)CC1 | –
O=C1NCCN2CCN(C(=O)c3ccccc3-c3ncn[nH]3)CC12 (stereo unspecified) | –
SMILES | Tg IFNy HTS
Cc1ccc(Nc2nc(C(=O)Nc3cccc(Cl)c3)nc3ccccc23)cc1 | –
CO[C@H]1CN(C)C(=O)c2cc(NC(=O)c3ccc(Oc4ccccc4)cc3)ccc2OC[C@H](C)NC[C@H]1C | -98
O=C(NC1CCCCCCC1)C1CC(=O)N(CCc2c[nH]c3ccc(Cl)cc23)C1 (stereo unspecified) | -91.5
CCC(C(=O)N1CCC2(CC1)Nc1ccc(Cl)cc1-n1cccc12)c1ccccc1 (stereo unspecified) | -127.7
CC(C)C1CN(C(=O)c2ccc3cccnc3c2O)CCCN1CC1CC1 (stereo unspecified) | –
CC1CCN(c2ncnc3c2cnn3CC(=O)Nc2ccccc2C(F)(F)F)CC1 | -81
O=C(c1ccccn1)N1CC[C@H]2[C@@H]1CCN2c1ncccn1 | –
COc1ccc(Oc2ccc(NC(=O)Nc3ccc(SC(F)(F)F)cc3)cn2)cc1 | -88
Cn1ccc2c(-c3cccc(O)c3)ccnc21 | -77.5
COC(=O)c1c(NCC(C)C)c2cccc(Cl)c2[nH]c1=O | –
O=C1Nc2cc(Cl)ccc2Oc2ccccc21 | –
C=CCn1c(=O)c(C(=O)Nc2ccc(Cl)cc2)c(O)c2ccccc21 | –
CCn1cnnc1CCNc1nc(C)nc2c1cnn2C | –
Cc1ccccc1-n1nc(C)c(-c2cncn2CCNC2CCS(=O)(=O)C2)c1C (stereo unspecified) | –
CO[C@H]1CN(C)C(=O)c2cc(NS(=O)(=O)c3cccc(Cl)c3)ccc2OC[C@@H](C)NC[C@H]1C | –
COc1ccc(C2c3[nH]c4ccccc4c3CCN2C(=O)c2ccncc2)cc1 (stereo unspecified) | –
Cc1cc(C)nc(N2CCC(CNC(=O)c3cc(C(C)(C)C)[nH]n3)CC2)n1 | -77.1
Cc1cccc(CN2C[C@@H]3c4nc(N5CCCC(C)C5)ncc4CS(=O)(=O)[C@H]3C2)c1 (stereo partly specified) | –
CO[C@H]1CN(C)C(=O)c2cc(NC(=O)c3nc4ccccc4s3)ccc2OC[C@@H](C)NC[C@H]1C | –
CN(C)C(=O)[C@]12CCCN(S(C)(=O)=O)C[C@@H]1CN(c1ccccn1)C2 | –
CCSc1ncc(-c2c(-c3ccccc3)ncn2Cc2cccnc2)cn1 | –
CNC(=O)c1ccc(CN2CCCC(CCc3ccccc3C)C2)cc1 (stereo unspecified) | –
Cc1cc(Br)ccc1NC(=O)Cn1ncc2c(N3CCC(C)CC3)ncnc21 | –
C[C@@H]1CN([C@H](C)CO)S(=O)(=O)c2ccc(-c3ccncc3)cc2O[C@H]1CN(C)S(C)(=O)=O | -104
COc1ccc(NC(=O)Cn2ncc3c(N4CCC(C)CC4)ncnc32)cc1OC | –
SMILES | Tg IFNy HTS
C[C@@H]1CN([C@H](C)CO)S(=O)(=O)c2ccc(C#Cc3cccc(F)c3)cc2O[C@H]1CN(C)S(=O)(=O)c1cn(C)cn1 | –
COc1cccc(NC(=O)Nc2ccc3c(c2)C(=O)N(C)C[C@H](OC)[C@@H](C)CN[C@H](C)CO3)c1 | –
COc1ccc2c(OCc3nnc4ccc(-c5ccccc5)nn34)ccnc2c1 | –
O=C(CN1C(=O)c2cccc3cccc(c23)C1=O)OCCCc1ccncc1 | -73.4
Cc1ccc(Cl)cc1NC(=O)Cn1ncc2c(N3CCCC3)ncnc21 | –
COc1cccc(CC(=O)N2CC[C@@H]3N(C)CC[C@@]3(C(=O)N(C)C)CC2)c1 | –
Cc1cnc2c(C(=O)NCc3snnc3C(C)C)cnn2c1 | –
Cc1nc(CNC(=O)C2CC3(CCNCC3)CN2)nc2c1CCCC2 (stereo unspecified) | –
Cc1ccc(O)c(CN(Cc2cccnc2)Cc2ccc3c(c2)OCO3)n1 | –
C[C@]12CCC(=O)C=C1CCC1C2C(=O)C[C@@]2(C)C1CC[C@]2(O)C(=O)CO (stereo partly specified) | –
COC(=O)c1c(NCc2cccc(OC)c2)c2cccc(Cl)c2[nH]c1=O | –
COc1ccc(S(=O)(=O)Nc2ccc3c(c2)C(=O)N([C@@H](C)CO)C[C@@H](C)[C@H](CN(C)S(=O)(=O)c2ccc(Cl)cc2)OCCCC[C@@H](C)O3)cc1 | –
NC(=O)N1CCO[C@]2(CCC[C@H]2COc2cccnc2)C1 | –
CCN1C(=O)C2(CCOCC2)c2cc(NCc3ccco3)ccc21 | –
Cc1ccc(C2(O)CCN(C(=O)[C@]34CC[C@](C)([C@@H](O)C3)C4(C)C)CC2)nc1 | –
CCN(CC)c1ncnc2c1cnn2CC(=O)NCc1ccc(F)cc1 | -94.0
CN1CC[C@@H](c2c(O)cc(O)c3c(=O)cc(-c4ccccc4Cl)oc23)[C@@H]1CO | -74
COC(=O)CC(=O)CC(C)n1nc(C)nc1C (stereo unspecified) | –
COCC(=O)N1CCCN(Cc2ccc(C(=O)Nc3cnn(C)c3)cc2)CC1 | –
CCc1c(-c2nc(CCN(C)C(=O)c3cccn3C)no2)[nH]c2ccc(C)cc12 | -91
C[C@H](CO)N1C[C@H](C)[C@@H](CN(C)CC2CC2)OCCCC[C@H](C)Oc2ccc(NC(=O)c3ccccc3)cc2C1=O | –
